The values below come from paper PMC11006913.

The test deals with T1, NKX2-6 (Homo sapiens, UniProt A6NCS4 118-204, R150C).
T1 sequence: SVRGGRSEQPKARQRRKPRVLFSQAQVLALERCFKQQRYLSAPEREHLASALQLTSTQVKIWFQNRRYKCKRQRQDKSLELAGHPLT
In words: PBM; 200 nM protein, PBS. Particulars: dsDNA, one strand shown.
On to AACCGCCC, for which the binding signal was 9.72 upbm affinity estimate (log intensity, higher = more binding, comparable within an allelic series).
In the case of ACCGTGGA, the binding signal is 9.56 upbm affinity estimate (log intensity, higher = more binding, comparable within an allelic series).
On to CCCGCAGC, for which the binding signal was 9.3 upbm affinity estimate (log intensity, higher = more binding, comparable within an allelic series).
Turning to ATACTTGG, the binding signal was 10.8 upbm affinity estimate (log intensity, higher = more binding, comparable within an allelic series).
As for CTTGCCGC, the binding signal was 9.53 upbm affinity estimate (log intensity, higher = more binding, comparable within an allelic series).
With ACCGACGC, the binding signal was 9.5 upbm affinity estimate (log intensity, higher = more binding, comparable within an allelic series).
Consider CAAGTGGA, for which the binding signal is 11.6 upbm affinity estimate (log intensity, higher = more binding, comparable within an allelic series).
For the sequence CGGTTAGC, the binding signal was 9.51 upbm affinity estimate (log intensity, higher = more binding, comparable within an allelic series).
Then GGGCCACC, with 9.52 upbm affinity estimate (log intensity, higher = more binding, comparable within an allelic series); and GAGTCTGC, with 9.64 upbm affinity estimate (log intensity, higher = more binding, comparable within an allelic series).
As for AAAAAGTG, the binding signal is 11.2 upbm affinity estimate (log intensity, higher = more binding, comparable within an allelic series).
As for GGGGCCAC, the binding signal was 9.87 upbm affinity estimate (log intensity, higher = more binding, comparable within an allelic series).
As to TCACTCAA, the binding signal is 10.9 upbm affinity estimate (log intensity, higher = more binding, comparable within an allelic series).
As to GGCGGGAC, the binding signal was 9.37 upbm affinity estimate (log intensity, higher = more binding, comparable within an allelic series).
Regarding CTACCGGC, the binding signal was 9.49 upbm affinity estimate (log intensity, higher = more binding, comparable within an allelic series).
For CACTTCCA, the binding signal was 11 upbm affinity estimate (log intensity, higher = more binding, comparable within an allelic series).
In the case of CACGCCAG, the binding signal was 9.43 upbm affinity estimate (log intensity, higher = more binding, comparable within an allelic series).
In the case of GGGGAACC, the binding signal was 9.63 upbm affinity estimate (log intensity, higher = more binding, comparable within an allelic series).
ACAGGGGG: the binding signal is 9.27 upbm affinity estimate (log intensity, higher = more binding, comparable within an allelic series).
Turning to GGTCAGAC, the binding signal is 9.52 upbm affinity estimate (log intensity, higher = more binding, comparable within an allelic series).
CACCCCGC: the binding signal was 9.31 upbm affinity estimate (log intensity, higher = more binding, comparable within an allelic series).
On to GACCTGGC, for which the binding signal is 9.43 upbm affinity estimate (log intensity, higher = more binding, comparable within an allelic series).
Take GGTCTGCA: the binding signal was 9.86 upbm affinity estimate (log intensity, higher = more binding, comparable within an allelic series).
As to CAGCCCTG, the binding signal is 9.44 upbm affinity estimate (log intensity, higher = more binding, comparable within an allelic series).
Then GCCGTGAA, with 9.62 upbm affinity estimate (log intensity, higher = more binding, comparable within an allelic series).
Consider GCAGCACC, for which the binding signal is 9.59 upbm affinity estimate (log intensity, higher = more binding, comparable within an allelic series).
Then CAAAGTGC, with 11 upbm affinity estimate (log intensity, higher = more binding, comparable within an allelic series); and ACCCGGCA, with 9.55 upbm affinity estimate (log intensity, higher = more binding, comparable within an allelic series).
AAGCCCCC: the binding signal was 9.33 upbm affinity estimate (log intensity, higher = more binding, comparable within an allelic series).
In the case of ACCTCCCC, the binding signal was 9.56 upbm affinity estimate (log intensity, higher = more binding, comparable within an allelic series).
Turning to CCCGGGGA, the binding signal was 9.42 upbm affinity estimate (log intensity, higher = more binding, comparable within an allelic series).
The figure for TACAAGTA is 11.3 upbm affinity estimate (log intensity, higher = more binding, comparable within an allelic series).
For GAGGCGGA, the binding signal was 9.49 upbm affinity estimate (log intensity, higher = more binding, comparable within an allelic series).
On to AGCCCCTG, for which the binding signal is 9.59 upbm affinity estimate (log intensity, higher = more binding, comparable within an allelic series).
As to ATCACCCG, the binding signal was 9.63 upbm affinity estimate (log intensity, higher = more binding, comparable within an allelic series).
The figure for CCCAGGGG is 9.24 upbm affinity estimate (log intensity, higher = more binding, comparable within an allelic series); for CAGACGCC it is 9.62 upbm affinity estimate (log intensity, higher = more binding, comparable within an allelic series).
With AATCCGCC, the binding signal was 9.75 upbm affinity estimate (log intensity, higher = more binding, comparable within an allelic series).
As for ACGGGGTC, the binding signal is 9.58 upbm affinity estimate (log intensity, higher = more binding, comparable within an allelic series).
Then GTAAGTAC, with 11.7 upbm affinity estimate (log intensity, higher = more binding, comparable within an allelic series).
